# Calls of active or inactive are those of the source. Rule for the calls: active = hit-call score of the fitted dose curve at least 0.9, where 1 is the maximum; inactive = score below 0.9.
# Experiment: STM_H9_CystineISnorm_perc: Stemina devTOX quickPredict H9 human embryonic stem cell (hESC)-based Assay for Cystine (CYSS) Metabolite Biomarker, Normalized (AID 2283713)
# Excerpt: STM_H9_secretome utilizes undifferentiated H9 cells to measure relative changes in two metabolites, ornithine (ORN) and cystine (CYSS) in the secretome, targeting a critical drop in the ORN/CYSS ratio as a biomarker for developmental toxicity.STM_H9_CystineISnorm_perc is one of 10 components calculated in the STM_H9_secretome assay. It measures the integrated area of the endogenous cystine normalized to the spiked-in isotopically labeled standard and to the median value of the 0.1% DMSO neutral control treatment using UPLC-HRMS technology.Data from the assay component STM_H9_CystineISnorm_perc was analyzed at the assay endpoint STM_H9_CystineISnorm_perc in the positive analysis fitting direction relative to DMSO as the negative control and baseline of activity. Using a type of binding reporter, gain or loss-of-signal activity can be used to understand relative metabolite change.
# H9 hESCs maintained in a pluripotent state were exposed to test compound for 72h with chemical replenishment with media replacement every 24h. Cell-conditioned media from the final 24-h treatment period was collected for analysis of the targeted biomarker, and cell viability of the corresponding cell layer was assessed. The chemical library was tested in blinded fashion. Each test plate included 1uM Methotrexate (MTX; Selleck Chemicals, Houston, Texas) as a positive reference, 5 nM MTX as a negative reference, 0.1% DMSO as the neutral (vehicle) control, and sample-level media blanks.H9 cell-conditioned media from the final 24-h treatment period was collected for analysis of the targeted biomarker and cell viability was measured from the corresponding cell layer. Cell viability was measured using the CellTiter-Fluor assay (Promega, Madison, Wisconsin) based on proteolytic cleavage of a substrate to fluorescent signal proportional to the number of living cells. The cell viability Relative Fluorescence Unit (RFU) was background corrected and normalized to mean RFU of the neutral control (0.1% DMSO). The collected H9-cell-conditioned media samples were processed for targeted biomarker analysis as described (Palmer et al., 2013). Briefly, spent media samples were deproteinized (40% acetonitrile) and processed for UPLC-HRMS. Data acquisition was performed using 4 separate UPLC-HRMS systems, consisting of an Agilent 1290 Infinity LC system (Agilent Technologies) interfaced with an Agilent high-resolution mass spectrometer (models G6520A, G6520B, G6530A, and G6224A). A Waters Acquity UPLC BEH Amide column (2.1mm x 50mm, 1.7lm particle size; Waters, Milford, Massachusetts) maintained at 40C was applied for separation of metabolites using a 6.5min solvent gradient with 0.1% formic acid in water and 0.1% formic acid in acetonitrile (1.0ml/min flow rate). Data were acquired using MassHunter Acquisition software (version B 04.00, Agilent Technologies). The extracted ion chromatogram (EIC) areas for ORN, CYSS, and their respective spike-in C13-standards were determined using the Agilent MassHunter Quantitative Analysis software, version B.05.00 or newer (Agilent Technologies), and data were normalized as described in Palmer et al. (2017).
Compound,outcome,AC50
CN(C)C=O,inactive,–
C#C[C@]1(O)CC[C@H]2[C@@H]3CCC4=CC(=O)CC[C@@H]4[C@H]3CC[C@@]21C,–,79.8 µM (active)
COc1ccc([N+](=O)[O-])cc1N,inactive,–
O=C(OCCOCCOC(=O)c1ccccc1)c1ccccc1,inactive,–
C[C@@H]1C[C@H]2[C@@H]3CCC4=CC(=O)C=C[C@]4(C)[C@@]3(F)[C@@H](O)C[C@]2(C)[C@@]1(O)C(=O)COP(=O)(O)O,inactive,–
Nc1cccc2c(N)cccc12,inactive,–
CN1CCC[C@H]1c1cccnc1,inactive,–
CC(O)CO (configuration not stated),–,675000 µM (active)
CN1CCN(c2ccccc2/C=C2\SCCN(c3ccc(Cl)c(Cl)c3)C2=O)CC1,–,7.81 µM (active)
CC1=C(/C=C/C(C)=C/C=C/C(C)=C/C(=O)O)C(C)(C)CCC1,–,0.00844 µM (active)
O=C(O)Cc1cc(I)c(Oc2cc(I)c(O)c(I)c2)c(I)c1,inactive,–
N#C[C@@H]1CC(F)(F)CN1C(=O)CNC1CC2CCC(C1)N2c1ncccn1 (some centres not stated),inactive,–
CCN(CC)CCNc1ccc(CNC=O)c2sc3ccc(OC)cc3c(=O)c12,–,2.53 µM (active)
CCCCCCCCCCCCc1ccccc1S(=O)(=O)O,inactive,–
CCc1ccc(CCOc2ccc(CC3SC(=O)NC3=O)cc2)nc1 (configuration not stated),–,88.9 µM (active)
c1ccc2c(c1)ccc1ccccc12,–,80.3 µM (active)
Cc1cc(CCN2CCN(c3nsc4ccccc34)CC2)cc2c1NC(=O)CC2(C)C,–,8.41 µM (active)

# — PubChem BioAssay (EPA / NIEHS)
